The text below walks through data of PubChem BioAssay (NCATS).

Results filed as inconclusive are left out. Unmarked numbers belong to inactive results. Calls of active or inactive are those of the source. Unless noted, the call rests on the fitted dose curve; in most records, active means well fitted curve in the direction sought with a large enough effect; inconclusive means small, poorly fitted or top-dose-only effect, or another doubt; inactive means no such curve, though single readings can be large; an effect the other way counts as inactive or inconclusive.

Experiment [1] has as its target Cellular tumor antigen p53 (Homo sapiens) (UniProt P04637). As to the kind of experiment: Primary qHTS for small molecule compounds that upregulate eGFP-tagged delta133p53alpha (in N-terminal) cells. (AID 2060322). Further: nearly all actives have a fitted effect of over 75% in size.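 On activation: series mostly up to about 56 µM; 0% = DMSO vehicle and 100% = reference activator.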 The settings on record: NCI-H358 eGFP-delta133p53alpha fluorescence, 24 h; activation: active compounds read high. A digest of the protocol: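 NCI-H358 cells pre-induced 24 h with 10 ng/ml doxycycline to express N-terminal eGFP-delta133p53alpha, then dosed 24 h at 37C without doxycycline; fixed, Hoechst-stained, GFP intensity by laser scanning cytometry, normalized to DMSO (0%) and 57.5 uM 5-azacytidine (100%).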
On the technique in general: In qHTS, concentration-response curves come from the screen itself.

Experiment [2] concerns the target Aldehyde dehydrogenase, mitochondrial (Homo sapiens) (UniProt P05091). In words: qHTS for Inhibitors of the Aldehyde Dehydrogenase Family (ALDH2) Confirmatory screens (AID 2061303; active means well fitted inhibition curve with a large enough effect; title and protocol of this record describe different tests; further: nearly all actives have a fitted effect of over 45% in size).
Experiment [3] in a line: qHTS for Inhibitors of the Aldehyde Dehydrogenase Family (ALDH1A2, ALDH1A3, ALDH2, ALDH3A1) (AID 2061307). Further: nearly all actives have a fitted effect of over 50% in size. On Potency: test system not described further here.
The target of experiment [4] is Aldehyde dehydrogenase, mitochondrial (Homo sapiens) (UniProt P05091). As to the kind of experiment: qHTS for Inhibitors of the Aldehyde Dehydrogenase Family (ALDH2) Primary screen (AID 2061308). Further: nearly all actives have a fitted effect of over 55% in size.
Experiment [5] deals with Retinaldehyde dehydrogenase 3 (Homo sapiens) (UniProt P47895). In words: qHTS for Inhibitors of the Aldehyde Dehydrogenase Family (ALDH1A3) Confirmatory screens (AID 2061311). Further: nearly all actives have a fitted effect of over 60% in size.
Experiment [6] has the same target. In words: qHTS for Inhibitors of the Aldehyde Dehydrogenase Family (ALDH1A3) Primary screen (AID 2061315).
Experiment [7] addresses Aldehyde dehydrogenase 1A1 (Homo sapiens) (UniProt P00352). In words: qHTS for Inhibitors of the Aldehyde Dehydrogenase Family (ALDH1A1) Confirmatory screens (AID 2061316). Further: nearly all actives have a fitted effect of over 65% in size.
Experiment [8] has as its target Retinal dehydrogenase 2 (Homo sapiens) (UniProt O94788). As to the kind of experiment: qHTS for Inhibitors of the Aldehyde Dehydrogenase Family (ALDH1A2) Confirmation screens (AID 2061314). Further: nearly all actives have a fitted effect of over 65% in size.
A short description of experiment [9]: BET inhibitor-based combinations targeting novel dependencies in MECOM-rearranged (r) AML: SET-2 cell line (AID 2202231). Further: nearly all actives have a fitted effect of over 35% in size. Particulars: SET-2 AML cells viability, CellTiter-Glo luminescence, 48 h; viability: active compounds read low, concentration not given here. A digest of the protocol: (§1)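 Here, 11-point titrations of each agent were applied to 500 seeded cells and incubated 48 hr; CellTiter-Glo signal, scaled against DMSO and empty wells, was integrated as AUC, then Z-scored within the individual line.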

A short description of experiment [10]: BET inhibitor-based combinations targeting novel dependencies in MECOM-rearranged (r) AML: OCI-AML3 cell line (AID 2202232). Further: nearly all actives have a fitted effect of over 35% in size. Particulars: Potency: OCI-AML3 viability. A digest of the protocol: as §1
Experiment [11] in a line: BET inhibitor-based combinations targeting novel dependencies in MECOM-rearranged (r) AML: MV-4-11 cell line (AID 2202233). Further: nearly all actives have a fitted effect of over 45% in size. A digest of the protocol: (§2)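 Normalized to DMSO and empty-well controls, the luminescence data from CellTiter-Glo after 48 hr drug exposure were fitted across 11 concentrations. Reported metrics are area under the dose-response curve and its Z-transformed form.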

The nature of experiment [12]: BET inhibitor-based combinations targeting novel dependencies in MECOM-rearranged (r) AML: HNT-34 cell line (AID 2202234). Further: nearly all actives have a fitted effect of over 35% in size. The procedure, abridged:
as §2

The nature of experiment [13]: BET inhibitor-based combinations targeting novel dependencies in MECOM-rearranged (r) AML: AML-191 cell line (AID 2202236; further: nearly all actives have a fitted effect of over 35% in size). The procedure, abridged: as §1
A short description of experiment [14]: BET inhibitor-based combinations targeting novel dependencies in MECOM-rearranged (r) AML: AML-194 cell line (AID 2202237; further: nearly all actives have a fitted effect of over 40% in size). The procedure, abridged:
as §1
Potency means the concentration at half of the fitted maximal effect.

Chain of Cellular tumor antigen p53 (Homo sapiens) (P04637 whole entry, looked up): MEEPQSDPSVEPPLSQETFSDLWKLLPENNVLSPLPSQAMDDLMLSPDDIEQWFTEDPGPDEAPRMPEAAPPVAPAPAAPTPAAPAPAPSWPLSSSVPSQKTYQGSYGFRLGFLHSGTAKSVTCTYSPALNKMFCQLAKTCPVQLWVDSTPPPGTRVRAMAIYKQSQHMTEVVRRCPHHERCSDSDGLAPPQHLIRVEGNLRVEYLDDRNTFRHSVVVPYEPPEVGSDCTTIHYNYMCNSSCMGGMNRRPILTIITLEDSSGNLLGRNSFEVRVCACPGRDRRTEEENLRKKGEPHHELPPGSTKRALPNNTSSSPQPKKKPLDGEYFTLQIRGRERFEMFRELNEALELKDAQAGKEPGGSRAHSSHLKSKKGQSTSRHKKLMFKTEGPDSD

Consider `CCOc1ccc(Cc2nc(-c3c(C)nc4ccccn34)cs2)cc1`, for which the activation in [1] was -8.33%. The Potency in experiment [2] was 12.6 µM (active); in experiment [3], 11.2 µM (active); in experiment [5], 14.1 µM (active); in [7] it was 6.34 µM (active). Besides, the Potency entry in experiment [4] and in experiment [6] was “inactive” throughout.

Consider `CC/C=C\[C@H](O)[C@H](O)C1=C(C)C(=O)[C@]2(O1)C(=O)N[C@@](O)(C(=O)c1ccccc1)[C@@H]2O`, for which the activation in experiment [1] is -14.5%. Further, the Potency result in [2], in [3], in experiment [4], in [5], in [8] and in [6] was “inactive” each time.

For the compound `Cc1cc(Cl)ccc1COc1ccnn1-c1cc(C(=O)O)ccn1`, the activation in [1] is 5.67%. Moreover, the Potency result in experiment [2], in experiment [3], in experiment [4], in [5], in experiment [8] and in experiment [6] was “inactive” in each case.

For the compound `COc1ccc(NC(=O)N2CCc3c2ccc2ccccc32)cc1N1CCN(C)CC1`, the activation in experiment [1] was 8.59%. The Potency entry in [2], in [3], in experiment [4], in experiment [5], in experiment [8] and in experiment [7] was “inactive” throughout.

On to `CCC(C)C(N)C(=O)NCCN1CCOCC1` (stereo not drawn), for which the activation in experiment [1] was 23%. Moreover, the Potency entry in [2], in experiment [3], in [4], in experiment [5], in experiment [8] and in [6] was “inactive” throughout. Besides, in experiment [7], the Potency entry was “inactive”.

Consider `CNC(=O)Nc1ccc(OC)c(NC(=O)NC(=O)c2cc(F)c(F)cc2Cl)c1`, for which the activation in experiment [1] was -5.67%. For the same compound, the Potency result in [2], in experiment [3], in [4], in experiment [5] and in experiment [7] was “inactive” throughout. Besides, the Potency in [6] is 28.2 µM (active).

Turning to `O=C1C[C@@H](c2ccc(O)cc2)Oc2cc(O)ccc21`, the activation in [1] was 4.3%. Moreover, the Potency result in experiment [2], in experiment [4], in experiment [8] and in experiment [7] was “inactive” each time. The Potency was 3.02 µM (active) in experiment [3] and 12.7 µM (active) in [5].

Consider `COc1ccc(CC2NCCc3c2[nH]c2ccc(C)cc32)cc1OC` (stereo not drawn), for which the activation in [1] was 5.25%. Besides, the Potency result in experiment [2], in experiment [3], in experiment [4], in experiment [5], in [8] and in experiment [6] was “inactive” throughout. In [7], the Potency entry is “inactive”.

Turning to `N#Cc1ccc(O[C@@H]2c3ccccc3C[C@H]2N2CCC[C@@H](N)C2)c(Cl)c1`, in [1], the Potency was 30.1 µM (active). Besides, the Potency result in experiment [2], in experiment [3], in experiment [4], in [5], in [8] and in experiment [6] was “inactive” throughout.

Take `N#Cc1ccc(-c2cnc3[nH]cc(NC(=O)c4cccnc4)c3c2)cc1`: the activation in [1] is -4.46%. Also, the Potency in [2] was 3.57 µM (active); in experiment [3], 1.59 µM (active); in experiment [5], 3.16 µM (active); in experiment [8] it was 2.83 µM (active); in experiment [7], 12.7 µM (active). Further, the Potency entry in experiment [4] and in experiment [6] was “inactive” each time.

In the case of `C/C(=N\N=C(N)N)c1cc(NC(=O)CCCCCCCCC(=O)Nc2cc(/C(C)=N/N=C(N)N)cc(/C(C)=N/N=C(N)N)c2)cc(/C(C)=N/N=C(N)N)c1`, in experiment [1], the Potency was 26.9 µM (active). Further, the Potency result in [2], in [3], in experiment [4], in experiment [5], in [6] and in experiment [7] was “inactive” each time.

For `N[C@@]1(C(=O)O)CC[C@H]2[C@H](C(=O)O)[C@H]21`, the activation in [1] was -12.3%. The Potency entry in experiment [2], in experiment [3], in experiment [4], in [5], in experiment [8] and in experiment [6] was “inactive” each time. The Potency result in experiment [7] was “inactive”.

`COC(=O)[C@]1(Cc2ccc(O)c(CC=C(C)C)c2)OC(=O)C(O)=C1c1ccc(O)cc1`: the activation in experiment [1] is 1.53%. For the same compound, the Potency entry in experiment [2], in experiment [3], in experiment [4] and in [8] was “inactive” in each case. For the same compound, the Potency in experiment [5] was 12.3 µM (active).

With `Fc1ccc(-c2nc(C3CCNCC3)sc2-c2ccnc(NC3CC3)n2)cc1`, the Potency in experiment [1] is 26.9 µM (active). Further, the Potency entry in experiment [2], in experiment [3], in experiment [4], in experiment [5], in experiment [8] and in experiment [6] was “inactive” in each case. Further, the Potency entry in experiment [7] was “inactive”.

`O=C(c1cccc(Cl)c1F)N1CCN(Cc2cccc(Nc3nccs3)n2)CC1`: the activation in experiment [1] is 23.9%. Moreover, the Potency result in experiment [2], in experiment [3], in experiment [4] and in [6] was “inactive” in each case. Further, the Potency in [5] was 35.5 µM (active).

As to `C=CC(=O)N1CCCN(c2cc(NCCC(=O)O)nc(-c3ccccn3)n2)CC1`, the activation in experiment [1] was 9.67%. The Potency entry in experiment [2], in experiment [3], in [4], in experiment [5] and in experiment [6] was “inactive” each time.

Take `C[S+](CC[C@H](N)C(=O)[O-])C[C@H]1O[C@@H](n2cnc3c(N)ncnc32)[C@H](O)[C@@H]1O` (stereo partly drawn): the activation in experiment [1] is 12.3%. For the same compound, the Potency result in [2], in experiment [3], in [4], in [5], in experiment [8] and in experiment [6] was “inactive” each time. For the same compound, the Potency entry in [7] was “inactive”.

For the compound `O=C(CCl)Nc1cccc(NC2=NS(=O)(=O)c3ccccc32)c1`, the Potency in [1] is 26.9 µM (active); in experiment [8], 1.01 µM (active); in [7], 12.7 µM (active); in experiment [9] it was 26.3 µM (active); in experiment [10], 10.5 µM (active); in experiment [11], 16.6 µM (active). In addition, the Potency in experiment [12] was 5.25 µM (active); in experiment [13], 8.33 µM (active); in experiment [14], 13.2 µM (active). The Potency entry in experiment [2], in experiment [3], in [4], in [5] and in experiment [6] was “inactive” each time.

As for `O=C(O)c1ccc(N2C(=O)/C(=C/c3ccc(-c4ccc([N+](=O)[O-])cc4)o3)C=C2c2ccccc2)cc1`, in experiment [1], the activation was 24.3%. Besides, the Potency was 1.59 µM (active) in experiment [2]; 11.3 µM (active) in experiment [3]; 3.98 µM (active) in [4]; 20.1 µM (active) in experiment [5]; 5.65 µM (active) in experiment [8]; 3.18 µM (active) in [7].

Turning to `CC(=O)N(O)CCCCCN1C(=O)CCC1=O`, in [1], the activation was -6.25%. The Potency result in [2], in experiment [3], in [4], in experiment [5], in experiment [6] and in experiment [7] was “inactive” each time.

Consider `CC1(C)C[C@H]2C=C(C=O)[C@]3(C(=O)O)C[C@]3(C)[C@H]2C1`, for which the activation in experiment [1] is 18.8%. Besides, the Potency result in experiment [2], in [3], in [4], in [5], in experiment [8] and in [6] was “inactive” in each case. Further, in experiment [7], the Potency entry is “inactive”.
